In PubChem BioAssay:
Where “and” joins values, the source holds several entries; their conditions need not be identical. Equal values may be shown once. Calls of active or inactive are those of the source.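 The calls were made as follows, unless noted: active = compounds whose cell count with miR-34 switched on is under 0.7 times the count with it off; inactive = the rest.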

Columns and labels:
[1] = sensitizers of A549 cells to miR-34 induction, primary screen, imaging, A549 dox-inducible miR-34, nuclei and caspase counts (AID 1347080); conditions: A549 miR-34 inducible, Hoechst nuclei count, 48 h
[2] = survival rescue of mitochondrial mutant cells in low glucose, primary screen, MELAS cybrids, Rieske KO mouse fibroblasts, CellTiter-Glo (AID 1508586;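 active = mean z-score across replicates of 1.96 or higher in either the MELAS or the Rieske mutant cell line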;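 also: z relative to plate mean and SD of compound and empty wells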)
[3] = biological target: NAD(+) hydrolase SARM1 (Homo sapiens) (UniProt Q6SZW1); experiment: SARM1 TIR NADase inhibitors, cell lysate, NAD-Glo luminescence (AID 1508614;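 active = compound whose remaining NAD level is above about 45 nM, limit read from the data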;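 also: higher remaining NAD means stronger inhibition of SARM1 NADase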); conditions: SAM-TIR HEK293T lysate NADase, at 1 µM, stronger effect = higher value
NAD(+) hydrolase SARM1 (Homo sapiens), sequence (Q6SZW1 whole entry, looked up, the tested form may be a part): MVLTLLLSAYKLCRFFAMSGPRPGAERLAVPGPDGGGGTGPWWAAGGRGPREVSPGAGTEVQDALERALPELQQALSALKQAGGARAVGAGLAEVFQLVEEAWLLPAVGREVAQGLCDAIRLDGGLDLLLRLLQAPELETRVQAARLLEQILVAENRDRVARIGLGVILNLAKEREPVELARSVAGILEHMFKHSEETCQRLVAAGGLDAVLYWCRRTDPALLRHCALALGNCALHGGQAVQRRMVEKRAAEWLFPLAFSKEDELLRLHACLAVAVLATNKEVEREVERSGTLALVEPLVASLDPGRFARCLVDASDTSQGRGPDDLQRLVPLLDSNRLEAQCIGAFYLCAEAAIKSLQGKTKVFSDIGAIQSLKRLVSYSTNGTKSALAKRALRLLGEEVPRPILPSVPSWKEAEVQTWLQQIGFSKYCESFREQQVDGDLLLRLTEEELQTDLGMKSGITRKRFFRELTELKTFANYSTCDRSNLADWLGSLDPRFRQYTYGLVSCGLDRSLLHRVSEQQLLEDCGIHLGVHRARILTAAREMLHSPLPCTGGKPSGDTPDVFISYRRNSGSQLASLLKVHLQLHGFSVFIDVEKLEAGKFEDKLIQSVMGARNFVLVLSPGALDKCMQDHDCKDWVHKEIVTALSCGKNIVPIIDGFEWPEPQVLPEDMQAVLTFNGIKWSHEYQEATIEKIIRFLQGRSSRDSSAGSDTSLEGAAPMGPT

[4] = biological target: Mitogen-activated protein kinase 7 (Homo sapiens) (UniProt Q13164); experiment: ERK5 transactivation activators in reporter cells, primary screen, cell-based, HTS (AID 1508626;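 active = luciferase signal above three times the same-plate solvent-only control wells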;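 also: luciferase driven by Gal4-ERK5 fusion binding five Gal4 sites before minimal TATA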); conditions: HeLa Gal4-ERK5 transactivation, 18 h, at 5 µM, stronger effect = higher value
Mitogen-activated protein kinase 7 (Homo sapiens), sequence (Q13164 whole entry, looked up, the tested form may be a part): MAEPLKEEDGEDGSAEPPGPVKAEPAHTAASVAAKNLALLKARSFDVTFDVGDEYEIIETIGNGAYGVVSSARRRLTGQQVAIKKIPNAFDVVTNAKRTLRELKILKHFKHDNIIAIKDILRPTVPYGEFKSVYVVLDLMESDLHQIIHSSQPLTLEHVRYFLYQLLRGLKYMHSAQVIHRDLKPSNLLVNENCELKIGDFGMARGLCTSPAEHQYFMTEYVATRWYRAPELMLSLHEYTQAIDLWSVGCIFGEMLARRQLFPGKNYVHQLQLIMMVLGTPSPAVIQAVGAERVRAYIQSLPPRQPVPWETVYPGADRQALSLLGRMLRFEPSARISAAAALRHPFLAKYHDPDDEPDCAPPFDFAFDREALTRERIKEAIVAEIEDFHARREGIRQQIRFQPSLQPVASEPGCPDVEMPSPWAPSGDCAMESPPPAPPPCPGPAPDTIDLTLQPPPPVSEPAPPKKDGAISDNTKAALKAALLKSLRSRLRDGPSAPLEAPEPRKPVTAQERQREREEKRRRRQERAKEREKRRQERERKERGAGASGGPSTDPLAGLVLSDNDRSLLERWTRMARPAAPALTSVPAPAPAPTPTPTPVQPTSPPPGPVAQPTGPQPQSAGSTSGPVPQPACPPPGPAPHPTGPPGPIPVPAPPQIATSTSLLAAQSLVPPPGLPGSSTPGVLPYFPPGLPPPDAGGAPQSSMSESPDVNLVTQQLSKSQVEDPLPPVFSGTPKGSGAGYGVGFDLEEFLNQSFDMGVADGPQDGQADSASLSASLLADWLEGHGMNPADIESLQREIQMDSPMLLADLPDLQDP

[5] = viability rescue of complex I mutant cybrids, primary screen, cell-based, galactose medium, ATP luminescence (AID 1645843;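 active = z-score of at least 1.8 in each of two replicates, scored against plate mean and spread of sample wells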;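 also: positive z means more ATP and so rescue of galactose-driven cybrid death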); conditions: complex I mutant cybrid cells, 72 h, stronger effect = higher value
[6] = stronger effect = lower value, cell number ratio, induced over uninduced
[7] = measured here: relative caspase fold change +Dox/-Dox
[8] = measured here: total cells with miR-34 induction, stronger effect = lower value
[9] = measured here: total cells without miR-34 induction
[10] = MELAS cybrid survival, CellTiter-Glo 48 h, stronger effect = higher value
[11] = Rieske KO mouse fibroblast survival, CellTiter-Glo 72 h

Structure (SMILES)	fold change [1, 6]	fold change [1, 7]	cell count [1, 8]	cell count [1, 9]	z-score [2, 10]	z-score [2, 11]	remaining NAD [3]	luciferase signal [4]	z-score [5]
Cc1ccc2c(Cl)cc(Cl)c(O)c2n1	0.915 (inactive) and 0.981 (inactive)	0.745 and 0.409	9230 and 3330	10100 and 3390	-0.257 (inactive)	-0.123	10 nM (inactive)	32 AU (inactive)	–
Cc1c(Cl)cccc1Nc1ccccc1C(=O)O	0.957 (inactive) and 1.02 (inactive) and 0.935 (inactive)	1 and 0.422 and 1.23	9330 and 8170 and 9290	9750 and 8010 and 9940	-0.324 (inactive) and 0.232 (inactive) and 0.0953 (inactive)	-0.0198 and -0.0599 and -0.617	10 nM (inactive)	52 AU (inactive)	1.29 (inactive)
CCCc1ncc(C[n+]2ccccc2C)c(N)n1	0.899 (inactive) and 0.934 (inactive) and 0.817 (inactive)	1.48 and 1.05 and 2.66	8050 and 8570 and 10100	8960 and 9180 and 12400	-0.137 (inactive) and -0.369 (inactive)	-0.2 and 0.188	10 nM (inactive)	52 AU (inactive)	–
Cc1ccc(C(=O)c2ccc(CC(=O)O)n2C)cc1	0.916 (inactive) and 0.846 (inactive) and 0.923 (inactive)	1.2 and 2.52 and 1.03	9430 and 10400 and 9670	10300 and 12300 and 10500	0.498 (inactive) and 0.311 (inactive)	0.161 and -0.684	10 nM (inactive)	84 AU (inactive)	1.02 (inactive)
COc1cc2c3cc1Oc1cc(ccc1O)C[C@@H]1c4c(cc(OC)c(O)c4Oc4ccc(cc4)C[C@@H]3N(C)CC2)CC[N+]1(C)C	0.869 (inactive) and 0.934 (inactive)	2.84 and 1.19	11500 and 10000	13300 and 10700	-0.392 (inactive)	-0.225	10 nM (inactive)	32 AU (inactive)	0.605 (inactive)
CCN(CC)CCOC(=O)C(c1ccccc1)c1ccccc1	0.854 (inactive) and 1.02 (inactive) and 0.902 (inactive)	1.3 and 0.648 and 3.67	8150 and 4320 and 11300	9550 and 4250 and 12500	-0.171 (inactive) and -1.08 (inactive)	0.0167 and -0.106	10 nM (inactive)	84 AU (inactive)	–
Nc1ncnc2c1ncn2[C@@H]1O[C@H](COP(=O)(O)O)[C@@H](O)[C@H]1O	0.848 (inactive)	1.03	9640	11400	0.774 (inactive)	0.196	10 nM (inactive)	292 AU (active)	–
Cc1cc(C)nc(NS(=O)(=O)c2ccc(N)cc2)n1	0.847 (inactive) and 0.927 (inactive) and 0.901 (inactive)	1.07 and 0.872 and 2.46	9060 and 8070 and 10900	10700 and 8710 and 12100	-0.0833 (inactive) and 0.863 (inactive)	-0.156 and 0.665	10 nM (inactive)	36 AU (inactive)	–
Cc1ccsc1/C=C/C1=NCCCN1C	0.892 (inactive) and 0.795 (inactive)	1.23 and 5.32	8120 and 10200	9110 and 12800	-0.598 (inactive)	0.242	10 nM (inactive)	88 AU (inactive)	–
NCCCC[C@H](N[C@@H](CCc1ccccc1)C(=O)O)C(=O)N1CCC[C@H]1C(=O)O	0.921 (inactive) and 0.874 (inactive) and 0.913 (inactive)	0.957 and 2.44 and 1.18	8900 and 11300 and 9570	9670 and 13000 and 10500	0.256 (inactive) and -0.39 (inactive)	-0.142 and -0.658	10 nM (inactive)	92 AU (inactive)	0.245 (inactive)
CCOc1ccc2nc3cc(N)ccc3c(N)c2c1	0.785 (inactive) and 0.928 (inactive)	2.5 and 0.759	3210 and 7370	4090 and 7950	7.85 (active)	4.68	10 nM (inactive)	32 AU (inactive)	–
CCN(CCCc1ccccc1)CCCc1ccccc1	0.954 (inactive) and 0.931 (inactive) and 0.904 (inactive)	1.55 and 0.42 and 0.729	9190 and 7300 and 10700	9640 and 7840 and 11900	-0.31 (inactive) and -0.215 (inactive)	-0.176 and -0.103	10 nM (inactive)	48 AU (inactive)	–
CCN(CC)CCOC(=O)C(Cc1cccc2ccccc12)CC1CCCO1 (stereo unspecified)	0.845 (inactive) and 0.836 (inactive)	1.23 and 5.94	9000 and 10700	10700 and 12800	0.101 (inactive)	-0.0853	10 nM (inactive)	36 AU (inactive)	–
CC(=O)OCC(=O)[C@@]1(O)[C@H](C)C[C@H]2[C@@H]3CCC4=CC(=O)C=C[C@]4(C)[C@@]3(F)[C@@H](O)C[C@@]21C	0.93 (inactive)	1.03	6000	6450	-0.294 (inactive)	0.00126	10 nM (inactive)	120 AU (inactive)	–
COc1cc2c(cc1OC)C(=O)C(CC1CCN(Cc3ccccc3)CC1)C2 (stereo unspecified)	0.863 (inactive) and 0.884 (inactive)	1.25 and 2.01	8000 and 11200	9270 and 12700	1.84 (inactive)	0.641	10 nM (inactive)	32 AU (inactive)	-0.225 (inactive)
CC(=O)Nc1ccc(OCC(O)CNC(C)C)cc1 (stereo unspecified)	0.852 (inactive) and 0.959 (inactive)	1.35 and 1.11	8450 and 10300	9920 and 10700	0.00127 (inactive) and -0.285 (inactive)	-0.287 and 0.516	–	24 AU (inactive)	0.68 (inactive)
C/C=C/c1ccc(OC)cc1	0.85 (inactive) and 0.895 (inactive)	3 and 1.61	10200 and 9980	11900 and 11200	-0.525 (inactive)	-1.37	10 nM (inactive)	76 AU (inactive)	0.095 (inactive)
CC(C)(O)c1ccccc1CC[C@@H](SCC1(CC(=O)O)CC1)c1cccc(/C=C/c2ccc3ccc(Cl)cc3n2)c1	0.896 (inactive)	1.4	9780	10900	0.313 (inactive) and -0.452 (inactive)	0.134 and -0.566	10 nM (inactive)	–	0.48 (inactive)
O=C(Cn1ccnc1[N+](=O)[O-])NCCO	0.871 (inactive) and 0.832 (inactive)	1.39 and 4.67	8390 and 10900	9630 and 13100	-0.801 (inactive)	-0.143	–	76 AU (inactive)	–
COCc1c(C(C)C)nc(C(C)C)c(/C=C/[C@@H](O)C[C@@H](O)CC(=O)O)c1-c1ccc(F)cc1	1.07 (inactive)	1.46	1320	1240	-1.23 (inactive)	-0.402	–	–	-2.23 (inactive)
O=c1cc(CO)occ1O	0.923 (inactive)	0.344	9020	9780	0.152 (inactive)	-0.154	–	–	1.06 (inactive)
